Screening results: PubChem, National Center for Advancing Translational Sciences (NCATS)
Compounds with a hit are over-represented: about 19% of the library has one in this group of screens.
Shiga inhibitor – Shiga toxin inhibition; inhibition, % at 38.7 µM; AID 2315; Vero cells, Shiga toxin protein synthesis inhibition reporter; 9.2% of 290,000 active; in the data active = inhibition mostly above about 28%, no sharp cut-off; inactive = mostly below about 43%; also: 0% is about no effect
Pf growth 48h – P. falciparum growth inhibition at 48 hours (one generation). P. falciparum luciferase growth in erythrocytes, 48 h. Potency, µM (series often up to 28.7 µM), inactives show at the top dose activity change, negative = inhibition, most hits filed as inhibitors. 5.9% of 310,000 active; also: potency is read from the fitted curve at half-maximal effect; % is scaled to controls: 0 for no effect and ±100 for the full control effect
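A one-generation exposure of luciferase-tagged malaria parasites in RPMI 1640/Albumax erythrocyte culture, 37 C and 5% CO2. Inhibition is inferred from decreased luminescence after adding detection reagent.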
LASV entry inh – Lassa virus entry inhibition; Lassa virus pseudotype entry inhibition, cell reporter; 1.2% of 300,000 active; Potency, µM (top dose mostly 37.9 µM), for the others: at the top dose activity change, negative = inhibition, usual class: inhibitors; calls by dose curve; tested in HEK293 cells; also: potency is read from the fitted curve at half-maximal effect; % is scaled to controls: 0 for no effect and ±100 for the full control effect; nearly all actives have a fitted effect of over 50% in size
Pf growth 96h – P. falciparum growth inhibition at 96 hours. 6.9% of 320,000 active. P. falciparum luciferase reporter growth, 96 h. Potency, µM (highest dose often 28.7 µM), inactives show at the highest dose activity change, negative = inhibition, hits mostly inhibitors; also: potency is read from the fitted curve at half-maximal effect; % is scaled to controls: 0 for no effect and ±100 for the full control effect
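Two-generation exposure (96 h) targets delayed-death phenotype. Reporter parasites carrying integrated firefly luciferase, in red cells at 2% hematocrit and 0.05% parasitemia final, kept at 37 C, 5% CO2; luminescence loss indicates inhibition.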
Cycloheximide cs – affects cycloheximide protein synthesis inhibition readout, counter-screen. cell reporter, cycloheximide protein synthesis inhibition counterscreen. max response, %. 12% of 300,000 active. AID 2314; in the data active = max response mostly above about 13%, no sharp cut-off; inactive = mostly below about 14%; also: read at 38.3 µM for the half of the compounds with a filed dose; 0% is about no effect
Marburg entry inh – inhibitors of Marburg virus binding or cell entry; AID 540276; Marburg virus pseudotyped entry inhibition, cell reporter; Potency, µM (doses to about 37.8 µM), without a hit: at the highest dose activity change, negative = inhibition, hits mostly inhibitors; 1.8% of 300,000 active; calls by dose curve; tested in HEK293 cells; also: potency is read from the fitted curve at half-maximal effect; % is scaled to controls: 0 for no effect and ±100 for the full control effect
Numbers without * were called inactive; i = inactive; u = inconclusive; x = not tested or not shown; ! = a repeat was not active; [ ] = remark or other dose. Unless noted, calls follow the shape of the dose curve; as a rule, active = well fitted inhibition curve with a large enough effect; inconclusive = small, poorly fitted or top-dose-only effect, or another doubt; inactive = no such curve, though single readings can be large or run the other way.

SMILES	Shiga inhibitor	Pf growth 48h	LASV entry inh	Pf growth 96h	Cycloheximide cs	Marburg entry inh
Cc1cccc(-c2cc3nc4c(c(N5CCOCC5)n3n2)CCCC4)c1	73*	u	u	75%	32*	u
FC(F)(F)c1cccc(Cn2c3[n+](c4ccc(C(F)(F)F)cc42)CCCCC3)c1	27	4.1µM*	-1%	u	-3	u
CC(C)c1ccc(/C=N/N2CCCCC2)cc1	139*	77%	4%	6%	31*	u
CSc1ccc(CNC2CN3CCC2CC3)cc1 (stereo unspecified)	16	3%	2%	1.7µM*	-2	u
COc1ccc(-n2c(-c3ccc(Br)cc3)n[nH]c2=S)cc1	x	-16%	x	-12%	-2	x
Cc1ccc(/C(N)=N/OC(=O)/C=C/c2ccccc2)cc1	55	52%	-5%	48%	23*	u
CCOC(=O)N1CCC(NC(=O)C(Cc2ccccc2)NC(=O)c2ccco2)CC1 (stereo unspecified)	-3	2%	0%	x	-2	11%
N#Cc1ccccc1NC(=O)Nc1cccc(Cl)c1	-14	30%	18%	33%	-3	-4%
O=[N+]([O-])c1ccc(N/N=C/c2ccccc2)c(F)c1	63*	166%	u	273%	74*	u
O=C(c1ccco1)N1CCN(c2ccc(F)cc2)CC1	100*	33%	-1%	-8%	26	-1%
CN1/C(=C\C=C\C2=[N+](C)c3ccc4ccccc4c3C2(C)C)C(C)(C)c2ccccc21	-62	1.3µM*	x	0.33µM*	-9	3%
O=c1oc2ccccc2c(Nc2ccc3ccccc3c2)c1[N+](=O)[O-]	105	u	-14%	u	22*	-15%
CCC1CN(C(=O)N2CCC(C(=O)N3CCN(c4ccc(F)cc4)CC3)CC2)c2ccccc2O1 (stereo unspecified)	x	x	3%[46.1 µM]	x	x	x
Clc1cccc(OCCn2ccnc2)c1	-3	-3%	4%	i	-1	-7%
Cn1c(=O)c2c(nc(NCCCN3CCOCC3)n2Cc2ccc(Cl)cc2)n(C)c1=O	-14	33%	-1%	11%	10	-1%
O=C(NC(=S)NCCc1ccccn1)c1ccco1	26	46%	22%[46.1 µM]	16%	23*	3%[46.1 µM]
CCc1cc2c(=O)c(-c3cnn(-c4ccccc4)c3)coc2c(CN2CCOCC2)c1O	11	u	-22%	u	17	u
COc1ccc(CCNCC(O)COc2ccc(OC)cc2C(C)(C)C)cc1 (stereo unspecified)	-10	2.3µM*	u	2.3µM*	-7	u
Cc1ccc(NC(=O)CC(C)S(=O)(=O)c2ccc3c(c2)NC(=O)CO3)cc1C (stereo unspecified)	-4	u	9%[46.1 µM]	12µM*	18	x
CCc1nnc(NC(=O)c2ncc(Cl)c(Cl)c2Cl)s1	22	4%	17%	30%	14	u
COc1ccc(Cl)cc1N1Cc2ccccc2C1	-3	13µM*	-19%	x	-4	-9%
O=C(CN(Cc1ccc2c(c1)OCO2)C(=O)CNC(=O)c1ccco1)NC1CCCCC1	-2	8%	0%	7.4µM*	-4	u
COc1ccc(N2CCN(c3oc(/C=C/c4cccc(OC)c4)nc3C#N)CC2)cc1	x	x	22%[46.1 µM]	x	x	2%[46.1 µM]
CC(=O)c1c(C)cc(C)c(CSc2nnc(-c3ccco3)o2)c1C	-28	u	0%	x	-2	-7%
COc1cc(CO)c(Br)cc1OCC(=O)Nc1ccccc1C	29	76%	12%	u	32*	28%[46.1 µM]
SMILES	Shiga inhibitor	Pf growth 48h	LASV entry inh	Pf growth 96h	Cycloheximide cs	Marburg entry inh
O=C(/C=C/c1ccco1)NC(=S)Nc1cccc(-c2nc3ccccc3s2)c1	x	x	-21%	x	x	3.5µM*
Cc1ccc(/C=C2\Sc3ccccc3C2=O)s1	34*	u	24%	-3%	14*	u
Nc1nc(N)c(-c2ccccc2)s1	x	-12%	x	u	x	x
C=CCNC(=O)CSc1nnc(-c2cccs2)o1	10	68%	11%	11%	7	-8%
O=C1CC(=O)Nc2cc(S(=O)(=O)N3CCOc4ccc(Cl)cc43)ccc2N1	19	30%	u	u	-5	x
c1ccc2nc3c(nc2c1)OCC1CCCCN31 (stereo unspecified)	108*	-23%[0.00184 µM]	2%[46.1 µM]	131%	54*	8%[46.1 µM]
Cc1nnc(SCc2cc(=O)oc3cc(O)ccc23)n1Cc1ccccc1	13	u	-14%	2.1µM*	0	2%
C/C(=N\NC(=O)c1ccoc1C)c1ccc(Br)s1	80*	36%	x	-9%	57*	x
COC(=O)C1=C(C)N(Cc2ccccc2)C(=NCC(C)C)NC1c1cccc(F)c1 (stereo unspecified)	x	x	u	x	x	20%[14.2 µM]
CCCCN(CC)CCCNC(=O)c1cn(CC(C)C)c(=O)c2c1c1ccccc1n2C	-6	13µM*	4%[46.1 µM]	-25%	1	u
N#Cc1ncc(-c2ccc3c(c2)OCCOCCOCCOCCOCCO3)nc1C#N	-8	u	u	12µM*	-3	u
CCC(=O)N1CCc2cc(Br)cc(S(=O)(=O)CCC(=O)N3CCN(c4ccc(OC)cc4)CC3)c21	x	x	-3%[46.1 µM]	x	x	0%[46.1 µM]
COc1ccc(OC)c(N2Cc3ccccc3C2=N)c1	23	6%	17%[46.1 µM]	5.9µM*	1	u
Cc1cccc(OC(C)C(=O)Nc2cc(Cl)ccc2-n2cncn2)c1 (stereo unspecified)	x	4.1µM*	x	u	x	x
CC(=O)c1c(C)[nH]c2ccccc2c1=O	2	-6%	1%	-1%	-3	7%
NNc1n[nH]c(=S)n1N	63*	u	u	-16%	40*	u
O=C(COc1ccc2c(c1)CCC2)N1CCN(c2cccc(C(F)(F)F)c2)CC1	-2	0%	-1%	26%	-2	1%
CCn1c(C(=O)NCc2ccc(C)cc2)cc2sc(Cl)cc21	x	x	x	x	x	0%[46.1 µM]
COc1ccc(C(=O)OC(C)CN2CCOCC2)cc1OC (stereo unspecified)	13	12%	10%	u	-5	12%
Cc1cccc(C(C)C)c1NC(=O)C1CCCN1S(=O)(=O)c1cccc2nsnc12 (stereo unspecified)	x	x	-10%[46.1 µM]	x	x	-15%[46.1 µM]
Cc1ccccc1CNS(=O)(=O)c1ccccc1[N+](=O)[O-]	-7	34%	7%	0.66µM*	-3	u
CC(Oc1cccc2c1OC(C)(C)C2)C(=O)O (stereo unspecified)	21	-4%	2%	-18%	-2	-24%
CC(=O)Nc1ccc(S(=O)(=O)NCC2CCC(C(=O)NC(C)c3ccccc3)CC2)cc1 (stereo unspecified)	2	u	-20%[46.1 µM]	71%	1	3%[46.1 µM]
Cc1ccc(NC(=O)C2CCC(CNS(=O)(=O)c3ccc4c(c3)CCCC(=O)N4)CC2)c(C)c1 (stereo unspecified)	x	x	-12%[46.1 µM]	x	x	x
Oc1ccccc1CN(Cc1ccco1)CC(O)COCc1ccc(Cl)cc1 (stereo unspecified)	4	2.9µM*	u	2.1µM*	-2	u
COc1c(N2CCNC(C)C2)c(F)cc2c(=O)c(C(=O)O)cn(C3CC3)c12 (stereo unspecified)	x	u	x	5.4µM*	x	x
